Measurements from PubChem BioAssay.
Active and inactive are the calls of the source.

How the values were obtained:
[1] = small molecules captured by biotinylated probe aFSTL3 – biochemical, small-molecule microarray, fluorescence 635/667, stem cell growth factor project, primary screen (AID 1064); conditions: higher = more signal;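 note: measures binding of the biotinylated anti-FSTL3 antibody to printed compounds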
[2] = binders from COS7 lysate, DM2A8 probe, primary screen, torsin A project, cell lysate, small-molecule microarray, fluorescence 635/667 (AID 1065); conditions: higher = more signal, COS7 lysate expressing mutant human TOR1A
[3] = small molecules captured by biotinylated probe aFGF2 – biochemical, small-molecule microarray, fluorescence 635/667, stem cell growth factor project, primary screen (AID 1067); conditions: higher = more signal;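 note: measures binding of biotinylated aFGF2 protein to printed compounds on slides; z-score merges feature fluorescence and signal-to-noise across triplicate slides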
[4] = small molecules captured by biotinylated probe aFGF10 – biochemical, small-molecule microarray, fluorescence 635/667, stem cell growth factor project, primary screen (AID 1071); conditions: higher = more signal;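 note: score merges 667 nm spot intensity and signal to noise from triplicate slides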
[5] = target: Neurogenic locus notch homolog protein 2 (Homo sapiens) (UniProt Q04721); assay: small molecules binding Notch2 protein – biochemical, small-molecule microarray, 635 nm fluorescence, stem cell growth factors, primary screen (AID 1073); conditions: higher = more signal
Neurogenic locus notch homolog protein 2 (Homo sapiens), sequence (Q04721 whole entry, looked up, canonical isoform): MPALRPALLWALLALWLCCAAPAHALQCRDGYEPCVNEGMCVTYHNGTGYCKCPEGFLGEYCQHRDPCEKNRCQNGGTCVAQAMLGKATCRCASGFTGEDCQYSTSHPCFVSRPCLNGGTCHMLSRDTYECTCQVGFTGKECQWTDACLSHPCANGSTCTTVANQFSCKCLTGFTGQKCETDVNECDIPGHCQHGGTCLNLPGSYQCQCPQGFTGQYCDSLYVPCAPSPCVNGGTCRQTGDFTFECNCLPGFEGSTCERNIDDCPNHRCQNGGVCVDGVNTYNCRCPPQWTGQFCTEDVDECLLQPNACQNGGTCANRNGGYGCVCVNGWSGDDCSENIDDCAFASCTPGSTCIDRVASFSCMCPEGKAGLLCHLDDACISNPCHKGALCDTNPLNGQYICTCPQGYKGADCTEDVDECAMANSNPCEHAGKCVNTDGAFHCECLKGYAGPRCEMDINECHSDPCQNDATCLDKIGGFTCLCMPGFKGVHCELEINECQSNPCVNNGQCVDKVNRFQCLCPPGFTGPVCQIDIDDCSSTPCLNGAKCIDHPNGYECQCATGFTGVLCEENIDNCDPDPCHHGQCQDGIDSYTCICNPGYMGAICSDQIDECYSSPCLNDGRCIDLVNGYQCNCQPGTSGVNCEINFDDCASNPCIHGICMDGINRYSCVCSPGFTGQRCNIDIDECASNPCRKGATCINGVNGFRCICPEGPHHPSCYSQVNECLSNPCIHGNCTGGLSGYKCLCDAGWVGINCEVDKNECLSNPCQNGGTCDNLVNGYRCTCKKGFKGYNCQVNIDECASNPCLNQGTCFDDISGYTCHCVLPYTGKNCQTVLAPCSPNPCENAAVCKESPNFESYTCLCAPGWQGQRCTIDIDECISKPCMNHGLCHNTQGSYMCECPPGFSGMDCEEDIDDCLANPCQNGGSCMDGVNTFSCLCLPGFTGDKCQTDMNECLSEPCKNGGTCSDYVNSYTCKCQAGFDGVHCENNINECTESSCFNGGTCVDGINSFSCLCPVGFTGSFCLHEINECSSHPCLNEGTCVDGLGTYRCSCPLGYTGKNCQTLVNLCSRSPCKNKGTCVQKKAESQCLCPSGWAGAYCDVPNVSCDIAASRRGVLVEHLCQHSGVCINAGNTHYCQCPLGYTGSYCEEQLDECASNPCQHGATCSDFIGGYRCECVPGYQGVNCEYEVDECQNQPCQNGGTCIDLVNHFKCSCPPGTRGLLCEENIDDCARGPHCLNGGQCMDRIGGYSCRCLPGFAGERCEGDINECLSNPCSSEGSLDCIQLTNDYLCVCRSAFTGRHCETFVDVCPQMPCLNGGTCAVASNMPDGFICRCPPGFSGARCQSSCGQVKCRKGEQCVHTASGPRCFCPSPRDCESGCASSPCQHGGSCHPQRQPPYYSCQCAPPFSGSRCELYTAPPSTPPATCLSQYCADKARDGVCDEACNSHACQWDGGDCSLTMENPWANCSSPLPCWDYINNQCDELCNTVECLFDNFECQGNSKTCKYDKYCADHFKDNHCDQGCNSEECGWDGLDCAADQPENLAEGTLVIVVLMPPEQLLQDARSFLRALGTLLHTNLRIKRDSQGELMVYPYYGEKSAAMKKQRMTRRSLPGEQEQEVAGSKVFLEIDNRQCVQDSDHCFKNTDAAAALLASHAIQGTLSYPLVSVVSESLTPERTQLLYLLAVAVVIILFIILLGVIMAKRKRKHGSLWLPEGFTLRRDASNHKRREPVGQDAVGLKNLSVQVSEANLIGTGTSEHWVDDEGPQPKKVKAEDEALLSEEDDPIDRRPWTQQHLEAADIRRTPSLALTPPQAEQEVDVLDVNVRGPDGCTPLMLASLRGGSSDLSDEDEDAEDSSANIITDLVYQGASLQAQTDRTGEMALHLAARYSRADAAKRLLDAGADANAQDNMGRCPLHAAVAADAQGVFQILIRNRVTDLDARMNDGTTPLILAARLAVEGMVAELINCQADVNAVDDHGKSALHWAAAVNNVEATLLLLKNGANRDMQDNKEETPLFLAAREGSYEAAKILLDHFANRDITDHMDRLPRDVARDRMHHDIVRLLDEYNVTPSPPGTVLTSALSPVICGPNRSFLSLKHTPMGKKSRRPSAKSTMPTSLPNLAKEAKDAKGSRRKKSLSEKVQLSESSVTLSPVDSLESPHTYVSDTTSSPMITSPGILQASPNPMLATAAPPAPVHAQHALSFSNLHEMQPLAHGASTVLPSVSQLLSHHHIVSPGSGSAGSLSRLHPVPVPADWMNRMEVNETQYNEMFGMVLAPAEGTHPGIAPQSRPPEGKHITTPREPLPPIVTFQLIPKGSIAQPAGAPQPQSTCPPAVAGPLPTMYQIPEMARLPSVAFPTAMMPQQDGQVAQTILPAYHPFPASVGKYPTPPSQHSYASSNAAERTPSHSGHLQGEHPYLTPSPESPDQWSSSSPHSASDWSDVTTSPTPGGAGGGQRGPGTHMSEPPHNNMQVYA

[6] = target: Pro-neuregulin-1, membrane-bound isoform (Homo sapiens) (UniProt Q02297); assay: small molecules binding neuregulin-1 protein – biochemical, small-molecule microarray, fluorescence 635/667, psychiatric disease protein project, primary screen (AID 1075); conditions: NRG1 binding, 635 nm fluorescence, higher = more signal;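 note: score combines 667 nm spot fluorescence with signal to noise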
Pro-neuregulin-1, membrane-bound isoform (Homo sapiens), sequence (Q02297 whole entry, looked up, the tested form may be a part, canonical isoform): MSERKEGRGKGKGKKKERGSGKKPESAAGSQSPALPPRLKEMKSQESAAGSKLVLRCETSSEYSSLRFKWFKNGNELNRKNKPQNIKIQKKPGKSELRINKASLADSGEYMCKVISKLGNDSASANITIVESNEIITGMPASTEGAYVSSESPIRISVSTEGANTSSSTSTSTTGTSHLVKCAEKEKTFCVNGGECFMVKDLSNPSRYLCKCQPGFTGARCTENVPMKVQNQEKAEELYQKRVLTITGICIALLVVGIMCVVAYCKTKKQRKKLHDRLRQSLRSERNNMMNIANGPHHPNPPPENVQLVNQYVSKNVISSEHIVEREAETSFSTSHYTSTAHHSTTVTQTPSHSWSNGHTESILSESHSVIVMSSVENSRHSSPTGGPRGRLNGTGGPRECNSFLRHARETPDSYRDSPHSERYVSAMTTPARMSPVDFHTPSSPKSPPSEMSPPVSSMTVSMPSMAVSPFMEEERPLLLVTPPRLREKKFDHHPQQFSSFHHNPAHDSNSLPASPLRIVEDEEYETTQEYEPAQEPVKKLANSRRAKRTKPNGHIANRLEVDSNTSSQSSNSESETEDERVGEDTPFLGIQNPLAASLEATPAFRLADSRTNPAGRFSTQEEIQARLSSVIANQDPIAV

[7] = test system: Neuregulin-1 EGF-like domain; assay: small molecules binding NRG1 EGF domain – biochemical, small-molecule microarray, 635 nm fluorescence, primary screen (AID 1081); conditions: higher = more signal;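 note: binding of the protein to compounds printed on small-molecule microarray slides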
[8] = FRG1 expression reporter modulators in myotubes – cell-based, C2C12 myotubes, firefly/Renilla luciferase, luminescence, FRG1 inhibition for FSHD, primary screen (AID 1084); conditions: FRG1 promoter luciferase, higher = more signal, called active from +8 up or from −8 down
[9] = small molecules captured by biotinylated probe aFST – biochemical, small-molecule microarray, fluorescence 635/667, stem cell growth factor project, primary screen (AID 1086); conditions: higher = more signal;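 note: score merges 667 nm fluorescence with signal-to-noise of each printed compound spot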
[10] = binders of probe aHhip on microarray, primary screen, stem cell growth factor project, biochemical, small-molecule microarray, fluorescence 635/667 (AID 1087); conditions: higher = more signal;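 note: score merges spot fluorescence at 667nm with spot signal to noise ratio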

O=C1OCC=C[C@H]2OC34C=CCN(c5ccc(Cl)cc5)C(=O)[C@H]3N(CCCCCO)C(=O)[C@@H]4[C@@H]12 (stereo not given in full)
composite z-score [1]: 0.716 | composite z-score [2]: 1.77 | composite z-score [3]: -0.163 | composite z-score [4]: -0.815 | composite z-score [5]: -1.07 | composite z-score [6]: -0.0571 | composite z-score [7]: 1.06 | z-score [8]: -0.633 (inactive) | composite z-score [9]: -0.354 | composite z-score [10]: -0.236

C[C@H]1ON(c2ccc(C(=O)OC(C)(C)C)cc2)[C@@H](c2ccc(O)cc2)[C@@H]1C(=O)N1C(=O)OC[C@@H]1c1ccccc1
composite z-score [1]: -0.565 | composite z-score [2]: -0.156 | composite z-score [3]: -0.117 | composite z-score [4]: 0.686 | composite z-score [5]: 1.42 | composite z-score [6]: 0.464 | composite z-score [7]: 1.15 | z-score [8]: -0.308 (inactive) | composite z-score [9]: 0.184 | composite z-score [10]: -0.0022

CN(C)CCCNC(=O)[C@@]1(c2ccc([N+](=O)[O-])cc2)CC(=O)N(CC23CC4CC(CC(C4)C2)C3)[C@@H]1c1ccc(CO)cc1
composite z-score [1]: 1.47 | composite z-score [2]: 1.15 | composite z-score [3]: 0.301 | composite z-score [4]: 0.143 | composite z-score [5]: 0.904 | composite z-score [6]: 1.38 | composite z-score [7]: 1.35 | z-score [8]: -2.36 (inactive) | composite z-score [9]: 1.92 | composite z-score [10]: 0.635

O=C1NC(=O)C2C1C=CC(C(O)c1ccc3c(c1)OCO3)N2Nc1ccccn1 (stereo not given)
composite z-score [1]: -0.0049 | composite z-score [2]: 0.0415 | composite z-score [3]: 0.271 | composite z-score [4]: 0.204 | composite z-score [5]: 0.994 | composite z-score [6]: 1.91 | composite z-score [7]: 1.16 | z-score [8]: -0.653 (inactive) | composite z-score [9]: 0.364 | composite z-score [10]: 0.0274

O=C1OCCC=C[C@H]2OC34C=CCN(c5ccc(Cl)cc5)C(=O)[C@H]3N(CCCCCO)C(=O)[C@@H]4C12 (stereo not given in full)
composite z-score [1]: 0.418 | composite z-score [2]: 1.77 | composite z-score [3]: -0.116 | composite z-score [4]: -0.112 | composite z-score [5]: 0.0387 | composite z-score [6]: 1.48 | composite z-score [7]: 1.44 | z-score [8]: -0.997 (inactive) | composite z-score [9]: -0.149 | composite z-score [10]: -0.0708

C=CCC(OC(C)=O)[C@@H]1[C@@H](N(Cc2cc3ccccc3o2)C(=O)Cc2ccc(F)cc2)c2cc(OCCCO)ccc2N1C(=O)c1ccc2ccccc2n1 (stereo not given in full)
composite z-score [1]: -0.0583 | composite z-score [2]: 0.337 | composite z-score [3]: -0.0695 | composite z-score [4]: 0.0991 | composite z-score [5]: -0.0518 | composite z-score [6]: -0.137 | composite z-score [7]: -0.275 | z-score [8]: -0.591 (inactive) | composite z-score [9]: 0.0407 | composite z-score [10]: 0.0881

Cc1c(NC(=O)/C(C#N)=C/C=C/c2ccc(N(C)C)cc2)c(=O)n(-c2ccccc2)n1C
composite z-score [1]: -0.266 | composite z-score [2]: 0.297 | composite z-score [3]: 0.29 | composite z-score [4]: 0.82 | composite z-score [5]: 1.18 | composite z-score [6]: 1.49 | composite z-score [7]: 1.17 | z-score [8]: 3.7 (inactive) | composite z-score [9]: 0.512 | composite z-score [10]: 0.409

O=C1O[C@@H](c2ccccc2)[C@@H](c2ccccc2)N2[C@@H](c3ccc(O)cc3)[C@]3(C(=O)Nc4ccc(C#CCCO)cc43)[C@@H](C(=O)Nc3nc4ccccc4s3)[C@H]12
composite z-score [1]: 0.0071 | composite z-score [2]: 1.27 | composite z-score [3]: -0.0721 | composite z-score [4]: 0.987 | composite z-score [5]: 0.37 | composite z-score [6]: 1.45 | composite z-score [7]: 1.19 | z-score [8]: 0.213 (inactive) | composite z-score [9]: 0.158 | composite z-score [10]: -0.236

CCOC(=O)C[C@H]1[C@H](OC(=O)c2ccc(-c3ccccc3)cc2)[C@@H](NC(=O)c2ccc3ccccc3c2)c2cc(OCCCO)ccc2N1C(=O)c1ccc2ccccc2n1
composite z-score [1]: -0.0093 | composite z-score [2]: 0.0135 | composite z-score [3]: -0.06 | composite z-score [4]: 0.398 | composite z-score [5]: 0.676 | composite z-score [6]: 0.706 | composite z-score [7]: 0.15 | z-score [8]: 0.247 (inactive) | composite z-score [9]: 0.426 | composite z-score [10]: 0.154

COC(=O)[C@@]1(Cc2ccccc2)[C@H]2c3cc(C(=O)N4CCCC4)[nH]c3C[C@H]2CN1C(=O)c1ccccc1
composite z-score [1]: 0.718 | composite z-score [2]: 0.065 | composite z-score [3]: 0.134 | composite z-score [4]: -0.0267 | composite z-score [5]: 1.13 | composite z-score [6]: 1.29 | composite z-score [7]: 0.664 | z-score [8]: 0.535 (inactive) | composite z-score [9]: 0.623 | composite z-score [10]: -0.133

CCCC[C@@H]1C[C@H]1[C@@H](NC(=O)c1cccnc1)c1ccc(-c2ccccc2)cc1
composite z-score [1]: 0.684 | composite z-score [2]: -0.242 | composite z-score [3]: -0.124 | composite z-score [4]: -0.522 | composite z-score [5]: -1.71 | composite z-score [6]: -0.401 | composite z-score [7]: -0.655 | z-score [8]: -0.781 (inactive) | composite z-score [9]: -1.23 | composite z-score [10]: -0.0074

COc1c(C)cc(-c2cc3c(c(-c4ccccc4)n2)[Si](C(C)C)(C(C)C)OC3)cc1C
composite z-score [1]: -0.0563 | composite z-score [2]: -0.0385 | composite z-score [3]: -0.241 | composite z-score [4]: -0.304 | composite z-score [5]: -0.181 | composite z-score [6]: -0.112 | composite z-score [7]: -1.15 | z-score [8]: -0.577 (inactive) | composite z-score [9]: -0.205 | composite z-score [10]: -0.0672

C=CC[C@@H](OC(=O)Nc1ccc(OC)cc1)c1ccc(OCCO)cc1
composite z-score [1]: 0.767 | composite z-score [2]: -1.54 | composite z-score [3]: -0.131 | composite z-score [4]: -0.805 | composite z-score [5]: -2.39 | composite z-score [6]: -0.682 | composite z-score [7]: 0.0481 | z-score [8]: 5.78 (inactive) | composite z-score [9]: -1.25 | composite z-score [10]: 0.0722

COc1ccc(NN2C(C(O)c3ccccn3)C=CC3C(=O)N(C4CCCCC4)C(=O)C32)cc1 (stereo not given)
composite z-score [1]: -0.218 | composite z-score [2]: -0.287 | composite z-score [3]: 0.0944 | composite z-score [4]: 0.467 | composite z-score [5]: 1.59 | composite z-score [6]: 1.36 | composite z-score [7]: 1.17 | z-score [8]: 3.21 (inactive) | composite z-score [9]: 1.29 | composite z-score [10]: -0.152

COc1ccc([Si](C)(C)[C@H]2[C@H](CC(=O)N3Cc4ccccc4C[C@H]3CO)O[C@@]3(C(=O)N(Cc4cccc(N5CCCCC5=O)c4)c4ccccc43)[C@@H]2C)cc1
composite z-score [1]: 0.0111 | composite z-score [2]: 0.576 | composite z-score [3]: 0.085 | composite z-score [4]: 0.36 | composite z-score [5]: 0.246 | composite z-score [6]: 0.175 | composite z-score [7]: 1.2 | z-score [8]: -2.09 (inactive) | composite z-score [9]: 0.342 | composite z-score [10]: 0.0274

CCOc1cc(C(O)C2C=CC3C(=O)N(C4CCCCC4)C(=O)C3N2Nc2ccc(OC)cc2)ccc1O (stereo not given)
composite z-score [1]: 0.26 | composite z-score [2]: 0.456 | composite z-score [3]: 0.0465 | composite z-score [4]: 0.339 | composite z-score [5]: 1.64 | composite z-score [6]: 1.72 | composite z-score [7]: 1.28 | z-score [8]: 1.79 (inactive) | composite z-score [9]: 0.775 | composite z-score [10]: -0.132
